Screens deposited in PubChem by several laboratories.
BoNT A protease – BoNT/A light chain protease inhibitors, primary screen, biochemical, flow cytometry, MLPCN library | Botulinum neurotoxin type A light chain protease (Clostridium botulinum A str. ATCC 3502) | multiplex microsphere protease substrate cleavage | inhibition, % at 10 µM | actives 0.17% (n = 360,000) | AID 588499, 2011
BoNT-F LC inh – BoNT/F light chain protease inhibitors, primary screen, biochemical, flow cytometry, MLPCN library; Multiplex microsphere protease cleavage assay; Botulinum neurotoxin type F light chain protease (Clostridium botulinum); inhibition, % at 10 µM; actives 0.22% (n = 360,000); in the data active = inhibition above about 35%, passing the limit was not always enough; inconclusive = no clear call, values can overlap the other calls
Anthrax LF inh2 – Bacillus anthracis LF protease inhibitors, primary screen, biochemical, multiplex microsphere, MLPCN library; multiplex microsphere protease cleavage assay; inhibition, % at 10 µM; actives 0.12% (n = 360,000); AID 588501, 2011
Target sequence (P15917 whole entry, looked up): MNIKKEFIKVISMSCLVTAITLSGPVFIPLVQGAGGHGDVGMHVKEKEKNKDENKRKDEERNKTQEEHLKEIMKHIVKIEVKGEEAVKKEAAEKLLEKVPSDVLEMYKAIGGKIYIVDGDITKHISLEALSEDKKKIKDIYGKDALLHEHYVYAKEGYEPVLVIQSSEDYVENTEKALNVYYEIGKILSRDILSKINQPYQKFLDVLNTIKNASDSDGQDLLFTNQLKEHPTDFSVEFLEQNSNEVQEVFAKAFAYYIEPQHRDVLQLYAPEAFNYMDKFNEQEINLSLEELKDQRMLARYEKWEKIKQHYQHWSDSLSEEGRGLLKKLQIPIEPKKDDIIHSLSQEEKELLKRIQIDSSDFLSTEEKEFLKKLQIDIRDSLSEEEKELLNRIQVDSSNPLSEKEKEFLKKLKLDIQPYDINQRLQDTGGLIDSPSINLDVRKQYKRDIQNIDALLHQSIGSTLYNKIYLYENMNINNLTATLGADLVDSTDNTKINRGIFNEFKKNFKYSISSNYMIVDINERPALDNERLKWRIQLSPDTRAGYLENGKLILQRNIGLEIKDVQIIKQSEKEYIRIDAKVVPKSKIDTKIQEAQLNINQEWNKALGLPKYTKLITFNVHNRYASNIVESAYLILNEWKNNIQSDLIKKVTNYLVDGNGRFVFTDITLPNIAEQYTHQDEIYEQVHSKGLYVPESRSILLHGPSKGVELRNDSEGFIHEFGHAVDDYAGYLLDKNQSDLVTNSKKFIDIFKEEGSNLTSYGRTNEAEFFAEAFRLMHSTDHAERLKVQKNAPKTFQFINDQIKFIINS
Bead autofluor – counter-screen for toxin protease inhibitors: compound fluorescence; actives 3.1% (n = 360,000); fluorescence intensity (no concentration beside the values); AID 624483; compound autofluorescence counterscreen, microsphere flow cytometry; active compounds read high; in the data active = fluorescence intensity above about 16000; inconclusive = no clear call, values can overlap the other calls
MazEF act – activators of E. coli MazEF toxin-antitoxin RNase, primary screen, biochemical, fluorescence, uHTS; activation, % at 20 µM; actives 0.32% (n = 350,000); FAM/BHQ RNA-DNA oligo cleavage fluorescence, 5 h; Endoribonuclease toxin MazF (Escherichia coli (strain K12)), P0AE70; AID 504720, 2011; in the data active = activation above about 50%
A number is an active result; 0 = inactive; ? = inconclusive; - = no result given. The list is not random: actives were taken first. Their share in the collection is about 3.6%. Cut-off read from the data, not from the text of the source, unless noted: active = inhibition above about 30%; inconclusive = no clear call, values can overlap the other calls; inactive = below that.

SMILES	BoNT A protease	BoNT-F LC inh	Anthrax LF inh2	Bead autofluor	MazEF act
CN1CCCC1=Nc1ccccc1	0	0	0	0	0
CCCCn1c(SCC(=O)NCc2ccco2)nc2ccc(N3CCOCC3)cc2c1=O	0	0	0	22158	0
S=c1sscc1-c1ccccc1	0	0	0	0	0
N#C/C(=C/c1ccc(-c2cc([N+](=O)[O-])ccc2Cl)o1)C(N)=O	0	0	0	0	0
CCOC(=O)c1[nH]c(C)c(C(=O)Nc2ccc(C)c(F)c2)c1C	0	0	0	0	0
C=CC(=O)Nc1ccc(N(C)c2ccnc(Nc3ccc(N4CCN(C)CC4)cc3)n2)cc1	0	0	0	0	0
CCOC(=O)c1cc(CC)sc1NC(=O)COC	0	0	0	18881	0
Cc1cc(C)n(C(=O)CSc2nc3ccccc3o2)n1	0	0	0	20678	0
OCCN(Cc1ccccc1)Cc1ccccc1F	0	0	0	0	0
OCCC1CN(Cc2nc3ccccc3[nH]2)CCN1C1CCCC1 (centres undefined)	0	0	0	0	0
C=CCn1c(SCC(=O)OCC)nc2cc(C(=O)NCc3ccco3)ccc2c1=O	0	0	0	23049	0
O[C@H]1CN(CC2CCCCC2)[C@@H](c2ccc(Cl)cc2)C[C@@H]1n1cc(C2CC2)nn1	0	0	0	0	0
CC(=O)Nc1ccc(NC(=O)CN(c2cccc(C)c2)S(C)(=O)=O)cc1	0	0	0	22430	0
CC1(C(=O)OCC(=O)Nc2nc(-c3ccc(F)c(F)c3)cs2)CC1(Cl)Cl (centres undefined)	0	0	0	0	0
O=C1CCCN1CN(C(=O)c1ccccc1)c1ccc(F)cc1	-	-	-	-	0
COc1ccc(Cl)cc1NC(=O)C1CCCO1 (centres undefined)	0	0	0	0	0
O=C1/C(=C/c2cc([N+](=O)[O-])ccc2Cl)N2CCC1CC2	0	0	0	16507	0
COc1ccc(NC(=O)N2CCN(c3cccc(C(F)(F)F)c3)CC2)cc1OC	0	0	0	19995	0
CCOC(=O)c1[nH]c(C)c(C(=O)OCCN2C(=O)c3ccccc3C2=O)c1C	0	0	0	20341	0
Cc1nn(-c2cc(N3CCCCC3)ccc2[N+](=O)[O-])c(=O)c2ccccc12	?	0	0	21077	0
NC(=O)c1ccc(NC(=O)CCN=C2NS(=O)(=O)c3ccccc32)cc1	0	0	0	?	0
C[C@H](c1ccccc1)N1C[C@H](COCc2ccccc2)Oc2cc(N3CC[C@@H](O)C3)ccc2S1(=O)=O	0	0	0	0	-
Cn1c(=O)oc2cc(S(=O)(=O)Nc3cccc(C(=O)O)c3)ccc21	0	0	0	19703	0
Cc1cc(SCC(=O)NCCCN2CCCC2=O)nc2ccccc12	0	0	0	0	0
O=C(C/C=N/OCc1ccc(Cl)cc1Cl)c1ccccc1	-	-	-	-	0
SMILES	BoNT A protease	BoNT-F LC inh	Anthrax LF inh2	Bead autofluor	MazEF act
Nc1cc(=O)[nH]c(SCC(=O)N2CCCc3ccccc32)n1	0	0	0	16983	0
Cn1c(=O)oc2cc(S(=O)(=O)NCCC(=O)NCCc3ccccc3)ccc21	0	0	0	20294	0
COc1ccc(C(=O)Nc2cccc(C(C)=O)c2)cc1OC	0	0	0	0	0
COC(=O)[C@@]1(C(C)C)N=C(c2cc(OC)c(OC)c(OC)c2)[C@]2(O1)C(=O)N(C)c1ccc(Cl)cc12	0	0	0	0	-
CCN1CCCC1CNC(=O)COc1cc(=O)n(C)c2ccccc12 (centres undefined)	0	0	0	23013	0
COc1ccc(CN2CN=C(Nc3nc4ccccc4s3)NC2)cc1	0	0	0	23311	62
Cc1cc(S(=O)(=O)N2CCOCC2)ccc1OCC(=O)NCCN1CCOCC1	0	0	0	0	0
Cc1ccc(C)c(CN2C(=O)C3(OCCCO3)c3ccccc32)c1	0	0	0	23436	0
O=S(=O)(NCc1ccccc1)c1ccc(Cl)cc1	0	0	0	0	0
COc1ccccc1CN(C)C(=O)CN1CCN(S(=O)(=O)c2ccc3c(c2)OCCCO3)CC1	0	0	0	0	0
O=S(=O)(Nc1cccnc1Cl)c1ccc2c(c1)OCCO2	?	0	0	16615	0
Nc1nc(-c2cccnc2)nn1C(=O)Cc1ccccc1	0	0	0	22678	0
O=C1C2CC=CCC2C(=O)N1CC(=O)N(Cc1ccccc1)C1CCS(=O)(=O)C1 (centres undefined)	0	0	0	22395	0
Cc1cccc(CNc2ncnc3ccc(-c4ccccc4Cl)cc23)c1	0	0	0	0	0
CCCCNC(=O)c1c(C)cc(=O)oc1C	0	0	0	22316	0
CCOc1ccc(C2SCC(=O)Nc3c2c(=O)[nH]n3C2CCCCCC2)cc1 (centres undefined)	?	0	0	24510	0
CCCOC(=O)c1cc(-c2ccc(/C=C3/C(=O)N(C)C(=O)C(C#N)=C3C)o2)ccc1Cl	0	0	0	22120	0
O=C(O)c1ccccc1C(=O)Nc1ccc(Oc2ccccc2)cc1	0	0	0	0	0
CC(C)C(=O)N1CCN(c2ccc([N+](=O)[O-])c(NC(C)c3ccccc3)c2)CC1 (centres undefined)	0	0	0	0	0
CN1CCC(OC(=O)c2cccc(Br)c2)CC1	0	0	0	21018	0
CN(C)/C=C1\C(=O)N(c2ccc(Cl)cc2)CS1(=O)=O	0	0	0	23839	0
Cc1cc(C)c(OCCCCNCc2ccccc2)c(Cl)c1	?	0	0	21662	0
CCNC(=O)C1(C)CCN(C(=O)c2ccccc2C(F)(F)F)C1 (centres undefined)	0	0	0	0	-
O=c1[nH]nc(Cc2ccc3ccccc3n2)c2ccccc12	0	0	0	0	73.7
Cn1c(=O)oc2cc(S(=O)(=O)NCc3ccco3)ccc21	0	0	0	0	0
O=C(NCc1ccco1)c1cc(-c2ccc(F)cc2)on1	0	0	0	22220	0
CS(=O)(=O)N(Cc1ccc(C(=O)NC2CCCC2)cc1)c1ccccc1	0	0	0	0	0
COc1ccc2[nH]c(=O)c(-c3nnn(-c4ccc(Cl)nc4)n3)cc2c1	0	0	0	0	0
Cc1ccc(N(Cc2ccc(C(=O)NC3CCCCC3)cc2)S(C)(=O)=O)cc1C	0	0	0	0	51.4
COc1ccc(CCNC(=O)CN(C)S(=O)(=O)c2cccs2)cc1	0	0	0	0	0
